Sampled rows, rich in hits. Any-hit rate of the full collection: about 5.7%.
HT1080-NT tox – kills 2HG-producing HT-1080-NT fibrosarcoma cells; HT-1080-NT fibrosarcoma viability, CellTiter-Glo ATP luminescence, 48 h; Potency, µM (top dose mostly 46.1 µM), without a hit: top-dose activity, negative = less viability, most hits filed as cytotoxic; actives 1.6% (n = 360,000); AID 686970;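 further: NT is the 2HG producing partner of a matched IDH1 knockdown line; 0% = DMSO-treated cells and -100% = media-only wells without cells; nearly all actives have a fitted effect of over 55% in size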
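Toxicity toward the 2HG-producing NT line was scored as %Activity, normalised to DMSO and no-cell wells, from CellTiter-Glo luminescence after 48 hours' treatment.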
KB-V1 cytotox – KB-V1 MDR subline cytotoxicity; Potency, µM (top dose mostly 46.1 µM), hits mostly cytotoxic; actives 3.4% (n = 400,000); KB-V1 MDR cells viability, CellTiter-Glo, 72 h; further: nearly all actives have a fitted effect of over 60% in size
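Luminescent ATP read-out (CellTiter-Glo, 10 min) measures survival of drug-selected KB-V1 MDR cells after 72 h, 37 degrees C compound exposure. Medium: phenol-red-free DMEM, 10% FBS. Values from fitted concentration-response curves.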
HT1080 IDH1KD tx – HT-1080 IDH1 knockdown cell toxicity (counter line) | AID 686971 | actives 2% (n = 360,000) | HT-1080 IDH1 knockdown viability, ATP luminescence, 48 h | Potency, µM (series often up to 46.1 µM), for the others: top-dose activity, negative = toxicity, actives largely listed as cytotoxic;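 further: 0% = DMSO wells and -100% = cell-free medium wells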
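Knockdown cells (IDH1KD HT-1080) received compounds 2 h after plating at 750 cells/well and were kept 48 h at 37 °C in 5% FBS RPMI. A CellTiter-Glo luminescence read gave % activity for curve fitting.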
KB-3-1 tox – kills parental KB-3-1 adenocarcinoma cells; Potency, µM (series often up to 46.1 µM), hits mostly cytotoxic; KB-3-1 viability, CellTiter-Glo ATP luminescence, 72 h; actives 1.4% (n = 400,000); further: nearly all actives have a fitted effect of over 60% in size
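Cells are dispensed, compounds pinned in, plates held at 37 °C for 72 h, then CellTiter-Glo is added and luminescence read after 10 minutes. Cell line: parental KB-3-1 in phenol-red-free DMEM, 10% FBS.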
* = called active by the depositor. The call rests on the fitted dose curve; in most records, active means well fitted curve in the direction sought with a large enough effect; inconclusive means small, poorly fitted or top-dose-only effect, or another doubt; inactive means no such curve, though single readings can be large; an effect the other way counts as inactive or inconclusive. Unless noted, on the % scale 0 is the no-effect control and ±100 the full control effect; potency means the concentration at half of the fitted maximal effect.

`CC(C)c1nnc(-c2ccc(Cl)cc2)c(N(C)C)n1` gave HT1080-NT tox 4%, KB-V1 cytotox 21µM*, HT1080 IDH1KD tx -1% and KB-3-1 tox inactive.
CCC(C)NC(=O)c1ccccc1NC(=O)c1ccc(CSc2ccccc2)cc1 (stereo unspecified) was read as HT1080-NT tox 4%, KB-V1 cytotox 12µM*, HT1080 IDH1KD tx 1% and KB-3-1 tox inactive.
CCOC(=O)c1ccc(-c2ccc(N3C(c4ccsc4)=Cc4ccc(F)cc4C3c3c[nH]c4ccc(C#N)cc34)cc2)cc1F (stereo unspecified) was read as HT1080-NT tox 2%, KB-V1 cytotox inconclusive, HT1080 IDH1KD tx 8% and KB-3-1 tox inactive.
`Cc1ccccc1CN1CCc2nc(Nc3ccc4c(c3)OCCO4)ncc2C1` gave KB-V1 cytotox inactive and KB-3-1 tox inconclusive.
For O=C(CCn1ccc2cc(S(=O)(=O)N3CCCC3)ccc21)NCc1cccc(Br)c1 the results were KB-V1 cytotox inactive and KB-3-1 tox inconclusive.
`COc1ccccc1C(=O)NCC(=O)N/N=C/c1cc(Br)ccc1OC(=O)/C=C\c1ccco1` gave HT1080-NT tox inconclusive, KB-V1 cytotox inconclusive, HT1080 IDH1KD tx -23% and KB-3-1 tox inactive.
For Cc1ccc2scc(N3CCCCC3C)c(=O)c2c1 (stereo unspecified) the results were KB-V1 cytotox inactive and KB-3-1 tox inactive.
For COc1ccc(C(=O)N(CCc2ccccc2)Cc2ccccc2)c(OC)n1 the results were HT1080-NT tox -20%, KB-V1 cytotox 8.2µM*, HT1080 IDH1KD tx -4% and KB-3-1 tox inconclusive.
`O=C(Nc1cccc(NC(=O)c2ccco2)c1)c1ccc2c(c1)OCO2` gave HT1080-NT tox -6%, KB-V1 cytotox 13µM*, HT1080 IDH1KD tx 6% and KB-3-1 tox inactive.
Screening CCN(CC)C(=O)C(C)N(C#N)c1nc(NC(C)C)nc(NC(C)C)n1 (stereo unspecified) returned HT1080-NT tox 7%, KB-V1 cytotox 9.2µM*, HT1080 IDH1KD tx -4% and KB-3-1 tox inactive.
Fc1ccc(Br)cc1C1C=C(c2ccc(Br)s2)Nc2ncnn21 (stereo unspecified) was read as HT1080-NT tox 1.3µM*, KB-V1 cytotox inconclusive, HT1080 IDH1KD tx 1.2µM* and KB-3-1 tox inconclusive.
CC(=Nc1ccccc1)C1=C(O)C(Cc2cccc(F)c2)NC1=O (stereo unspecified) was read as HT1080-NT tox 0.026µM*, KB-V1 cytotox 1.2µM*, HT1080 IDH1KD tx inconclusive and KB-3-1 tox inconclusive.
For CCN(Cc1ccc(OC)c(F)c1)C(=O)CCl the results were HT1080-NT tox 18µM*, KB-V1 cytotox inconclusive, HT1080 IDH1KD tx 16µM* and KB-3-1 tox inconclusive.
O=C1NC(Cc2ccc(O)cc2)c2nc3cc(F)ccc3c(=O)n2-c2cc3ccccc3cc21 (stereo unspecified) was read as HT1080-NT tox 15µM*, KB-V1 cytotox inconclusive, HT1080 IDH1KD tx 18µM* and KB-3-1 tox 15µM*.
For CCOc1ccccc1NC(c1nnc(-c2ccccc2)o1)c1ccc(F)cc1Cl (stereo unspecified) the results were KB-V1 cytotox inactive and KB-3-1 tox inactive.
Cc1c(C(=O)C(=O)N2CCN(C)CC2)c2ccccc2n1C was read as HT1080-NT tox 0%, KB-V1 cytotox inactive, HT1080 IDH1KD tx 1% and KB-3-1 tox inactive.
Screening CCN(CC)C(=O)c1cccc(-c2csc(C(O)(c3ccccc3)C(F)(F)F)n2)c1 (stereo unspecified) returned HT1080-NT tox 23µM*, KB-V1 cytotox inconclusive, HT1080 IDH1KD tx 16µM* and KB-3-1 tox inconclusive.
Screening CCOCCn1ccc2c(OCC(=O)Nc3ccc(C(N)=O)cc3)cccc2c1=O returned KB-V1 cytotox inactive and KB-3-1 tox inactive.
Screening COc1ccc(CCNC(=O)c2ccc(CN3CCC(Cc4ccccc4)CC3)cc2)cc1 returned HT1080-NT tox -1%, KB-V1 cytotox 9.2µM*, HT1080 IDH1KD tx -2% and KB-3-1 tox inactive.
CCN(CC)C(=O)CSc1nnc(-c2cc3ccccc3cc2O)n1CC was read as HT1080-NT tox -23%, KB-V1 cytotox 2.9µM*, HT1080 IDH1KD tx -20% and KB-3-1 tox 3.3µM*.
`CC1(C)CC(N2CCOCC2)=CC(=[N+]2CCOCC2)C1` gave HT1080-NT tox 4%, KB-V1 cytotox inactive, HT1080 IDH1KD tx 12% and KB-3-1 tox inactive.
`COc1ccc(C2NC(=O)N(C)C3=C2C(=O)N(c2cccc(Cl)c2)C3)cc1` (stereo unspecified) gave KB-V1 cytotox inactive and KB-3-1 tox inactive.
CCOC(=O)N1CCN(Cc2ccccc2Cl)CC1 was read as HT1080-NT tox 23%, KB-V1 cytotox inactive, HT1080 IDH1KD tx 14% and KB-3-1 tox inactive.
O=C(NCC1CCCO1)c1ccccc1NS(=O)(=O)c1cc([N+](=O)[O-])ccc1Cl (stereo unspecified) was read as HT1080-NT tox -11%, KB-V1 cytotox 16µM*, HT1080 IDH1KD tx -7% and KB-3-1 tox inconclusive.
O=C(COC(=O)c1cccs1)NCc1ccco1 was read as HT1080-NT tox -1%, KB-V1 cytotox inactive, HT1080 IDH1KD tx -1% and KB-3-1 tox inactive.
Screening COC(=O)c1ccc(NC(=O)NCCn2nnc3cc(S(=O)(=O)N(C)C)ccc32)cc1 returned KB-V1 cytotox inactive and KB-3-1 tox inactive.
COc1cccc(CNc2nc(Cl)nc3nc[nH]c23)c1 was read as KB-V1 cytotox inactive and KB-3-1 tox inactive.
Screening CNc1nc(N2CCc3ccccc32)ncc1F returned HT1080-NT tox 10%, KB-V1 cytotox 1.6µM*, HT1080 IDH1KD tx -8% and KB-3-1 tox inconclusive.
Screening CCOC(=O)Cn1c(=NC(=O)C2COc3ccccc3O2)sc2cc(S(N)(=O)=O)ccc21 (stereo unspecified) returned HT1080-NT tox -3%, KB-V1 cytotox inactive, HT1080 IDH1KD tx -1% and KB-3-1 tox inactive.
O=c1cc2c(n[nH]1)-c1ccccc1CC2 was read as HT1080-NT tox 13%, KB-V1 cytotox inconclusive, HT1080 IDH1KD tx 7% and KB-3-1 tox 1.3µM*.
`C=CCN1C(=O)/C(=C/c2ccc(OC(C)=O)c(OCC)c2[N+](=O)[O-])SC1=S` gave HT1080-NT tox 9.2µM*, KB-V1 cytotox inconclusive, HT1080 IDH1KD tx 21µM* and KB-3-1 tox inconclusive.
`O=C(O)C1CCN(c2nc(-c3ccccc3)c3cc(Br)ccc3n2)CC1` gave HT1080-NT tox -18%, KB-V1 cytotox inactive, HT1080 IDH1KD tx -1% and KB-3-1 tox inactive.
CSc1ncc2c(n1)-c1ccccc1N(Cc1ccc(Cl)cc1)S2(=O)=O was read as KB-V1 cytotox inactive and KB-3-1 tox inactive.
Screening COc1ccc(C2=C(C)C(=O)N(Cc3ccc(C(=O)Nc4cccc(F)c4)cc3)S2(=O)=O)cc1 returned KB-V1 cytotox inactive and KB-3-1 tox inactive.
`CN(CC(=O)Nc1ccc(S(=O)(=O)N2CCCC2)cc1)Cc1ccc(Cl)cc1Cl` gave HT1080-NT tox -14%, KB-V1 cytotox 13µM*, HT1080 IDH1KD tx -14% and KB-3-1 tox inactive.

Source: PubChem BioAssay (National Center for Advancing Translational Sciences (NCATS))
